UCHL1 inh = inhibitors of human UCHL1 deubiquitinase; P09936; purified UCHL1, Ub-rhodamine cleavage fluorescence; inhibition, % at 20 µM; 47,000 compounds, 0.2% hits
Target sequence (P09936 whole entry, looked up): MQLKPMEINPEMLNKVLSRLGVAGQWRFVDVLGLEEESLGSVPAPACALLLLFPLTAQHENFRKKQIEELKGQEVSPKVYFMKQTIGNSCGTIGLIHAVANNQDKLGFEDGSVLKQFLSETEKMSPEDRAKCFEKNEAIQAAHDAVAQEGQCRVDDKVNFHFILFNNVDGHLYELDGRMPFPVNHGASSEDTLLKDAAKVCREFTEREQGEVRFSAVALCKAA
USP7 inh = human USP7 deubiquitinase inhibition; purified USP7, Ub-rhodamine cleavage fluorescence; 47,000 compounds, 0.3% hits; Q93009; AID 1645854; inhibition, % at 20 µM
OTUD3 inh = inhibitors of human OTUD3 deubiquitinase; Q5T2D3; purified OTUD3, Ub-rhodamine fluorescence, 2 h; inhibition, % at 25 µM; 47,000 compounds, 0.7% hits
* = called active by the depositor. Compounds with a hit are over-represented: about 1.1% of the library has one in this group of screens. No stated cut-off is given here; in the data, active means inhibition above about 30%; inactive means the rest.

SMILES	UCHL1 inh	USP7 inh	OTUD3 inh
Cc1cc(C)cc(N(CCC(=O)Nc2ccccc2)S(=O)(=O)c2ccc3ccccc3c2)c1	9	14	17
c1cc(-c2nnc(-c3cnc4onc(C5CC5)c4c3)o2)c2cccnc2c1	-13	-11	-39
Cc1cc2oc(=O)cc(COC(=O)c3ccc4[nH]c(C)c(C)c4c3)c2cc1Cl	-1	-8	-7
Cc1cc(C)c(NC(=O)COC(=O)C(c2ccccc2)c2ccccc2)c(C)c1	2	8	13
Cc1cc(NC(=O)Cn2c(=O)n(CCCCC(=O)NCc3ccco3)c(=O)c3ccccc32)ccc1Br	1	5	18
CN1CC2(COc3ccccc31)CN(S(=O)(=O)c1ccc3ncsc3c1)CCO2 (configuration not stated)	5	-58	0
Cc1ccc(Cl)cc1NC(=O)Cn1c(=O)n(CCC(=O)NCc2ccco2)c(=O)c2ccccc21	5	-10	15
COc1ccc(NC(=O)Cn2cc(C(=O)c3ccc(F)cc3)c(=O)c3cc(C)ccc32)cc1	8	16	6
Cc1ccc(NC(=O)N2CCC3(CC2)N=C(c2ccccc2)C(=O)N3)cc1C	3	1	14
COc1ccc(NC(=O)C2CC(=O)Nc3c(-c4ccc(Cl)cc4)cnn32)c(OC)c1 (configuration not stated)	-2	-3	0
CCCCCCCC/C=C\CCCCCCCC(=O)O	1	5	-2
COc1ccc(NC(=O)Cn2cc(C(=O)c3ccc(C)cc3)c(=O)c3ccccc32)cc1	2	11	10
COc1ccc(CC(=O)Nc2nc(-c3ccco3)c(-c3ccco3)s2)cc1	-94	-140	62*
Cc1ccc2[nH]cc(S(=O)(=O)c3cc(F)cc(F)c3)c(=O)c2c1	28	36*	7
Cc1ccccc1NC(=O)CNc1ccc(C#N)cc1	0	-3	-6
Cc1ccc(NC(=O)Cn2c(=O)n(CC(=O)NCc3ccco3)c(=O)c3ccccc32)cc1C	-7	-2	41*
Cn1ncc2c1C(COCC1CC1)CN(C(=O)c1ccnnc1)C2 (configuration not stated)	-2	4	1
CC(=O)N[C@@]12CN(C)CC[C@@H]1[C@@H](c1ccccc1)N(C(=O)C1(c3ccccc3)CCCC1)C2	2	3	21
Cc1nc(C(=O)NC2(O)C(=O)c3ccccc3C2=O)cs1	29	-94	5
COc1ccc(-c2nonc2NC(=O)C(c2ccccc2)c2ccccc2)cc1OC	7	8	2
COc1cc2c(=O)n(CCC(=O)NCc3ccco3)c(=O)n(CC(=O)Nc3c(C)cccc3C)c2cc1OC	8	9	50*
CCC/C=C\C#CC/C=C\CCCCCCCC(=O)O	69*	59*	58*
CO/C1=C\C(C)=C/[C@@H](C)[C@@H](O)[C@@H](C)C/C(C)=C/C=C/[C@H](OC)[C@@H]([C@@H](C)[C@@H](O)[C@H](C)[C@@]2(O)C[C@@H](OC(=O)/C=C/C(N)=O)[C@H](C)[C@@H](C(C)C)O2)OC1=O	1	16	22
COc1ccc(CC(=O)Nc2nc3c(s2)CCC3)cc1	3	-1	5
Cc1ccc2cc(-c3noc(CCC(=O)NC4CCCC4)n3)c(=O)[nH]c2c1	9	41*	13
SMILES	UCHL1 inh	USP7 inh	OTUD3 inh
CCOc1ccc2c(c1)c(=O)c(C(=O)c1ccc(C)cc1)cn2CC(=O)Nc1ccc(OC)c(OC)c1	15	26	36*
Cc1ccc2[nH]cc(S(=O)(=O)c3ccc(C)c(F)c3)c(=O)c2c1	4	20	-3
N#Cc1cccc(NC(=O)Nc2cccn(Cc3ccccc3F)c2=O)c1	35*	-63	84*
Cc1ccc2[nH]c(=O)c(-c3noc(CCC(=O)NC4CCCC4)n3)cc2c1	2	5	-27
Cc1cc(C)c(NS(=O)(=O)c2ccc3c(c2)OCC(=O)N3)c(C)c1	0	2	-5
CCOc1ccccc1NC(=O)COC(=O)C(c1ccccc1)c1ccccc1	7	14	34*
CN1CCCN(C(=O)c2ccccc2F)c2nc3ccccc3nc21	3	-3	-1
Cc1cc(C)cc(N(CCC(=O)Nc2ccc(N3CCOCC3)cc2)S(=O)(=O)c2ccc(Cl)cc2)c1	4	9	35*
CC(=O)O[C@@H](C/C=C(\C)C(=O)O)[C@@H](C)[C@H]1C[C@H](OC(C)=O)[C@@]2(C)C3=CC[C@H]4C(C)(C)[C@H](O)CC[C@]4(C)C3=CC[C@]12C	3	14	17
Cc1ncc(-c2cncc(C3CCCN(C(=O)c4cccnc4)C3)n2)n1C (configuration not stated)	-2	0	-5
CCOc1ccc2c(c1)c(=O)c(C(=O)c1ccc(F)cc1)cn2CC(=O)Nc1ccc(F)cc1	30*	47*	5
N#Cc1cccc(NC(=O)Cn2cccc(-c3nc(-c4ccccc4)no3)c2=O)c1	-29	-22	-94
O=C1CCSc2ccc(S(=O)(=O)NCc3ccc(F)cc3)cc2N1	-4	-2	4
Cc1ccc(C(CNC(=O)COc2ccccc2)N2CCC(C)CC2)o1 (configuration not stated)	-2	-4	-8
Cc1ccccc1C(=O)NCCn1cc(SCC(=O)Nc2ccc3c(c2)OCCO3)c2ccccc21	4	7	44*
CC(=O)O[C@@H](C/C=C(\C)C(=O)O)[C@@H](C)[C@H]1C[C@H](OC(C)=O)[C@@]2(C)C3=CC[C@H]4C(C)(C)[C@H](OC(C)=O)CC[C@]4(C)C3=CC[C@]12C	57*	93*	92*
CN1CCCC12CCN(C(=O)c1ccccc1F)CC2	-1	0	-4
CSc1ncccc1C(=O)NC1(O)C(=O)c2ccccc2C1=O	34*	-90	23
COc1cc(NC(=O)Cn2cc(C(=O)c3ccccc3)c(=O)c3cc(Cl)ccc32)cc(OC)c1	10	51*	4
O=C(Cc1ccccc1F)Nc1nc(-c2ccco2)c(-c2ccco2)s1	-59	-91	58*
Cc1ccccc1Cn1cc(SCC(=O)Nc2ccc3c(c2)OCCO3)c2ccccc21	7	7	23
COc1ccccc1NC(=O)Cn1cc(C(=O)c2ccc(C)cc2)c(=O)c2cc(Cl)ccc21	-1	8	12
COc1ccc(-c2nc(NC(=O)Cc3ccccc3OC)sc2C)cc1	6	5	8
O=C1c2ccccc2C(=O)c2c(O)c(O)cc(O)c21	45*	2	-140
Cc1cc(C)c(NC(=O)CSc2nc3nccnc3c(=O)n2Cc2ccccc2Cl)c(C)c1	3	2	31*
SMILES	UCHL1 inh	USP7 inh	OTUD3 inh
OCCOc1ccc(CN2CCc3nc4ccccc4n3CC2)cc1	3	7	3
Cc1cc(O)cc2c1C(=O)c1c(O)ccc(O)c1C2=O	-21	-47	-97
Cc1cc(C)c(NC(=O)CSc2nnc(Cc3cccc4ccccc34)n2C)c(C)c1	-2	-17	2
COc1cc(N2CC[C@H]3O[C@H](C(=O)NCc4ccco4)CC[C@H]32)ncn1	1	1	3
CCC1OC(O)(C(C)C(O)C(C)C2OC(=O)/C(C)=C/C(C)=CC(C)C(O)C(C)C/C(C)=C/C=C/C2OC)CC(OC(=O)/C=C/C(=O)NC2=C(O)CCC2=O)C1C (configuration not stated)	5	26	32*
N#Cc1ccc(NC(=O)Nc2cccn(Cc3ccccc3Br)c2=O)cc1	24	-49	45*

Source: PubChem BioAssay
